A short description of assay [1]: viability loss with induced miR-34 in A549 – imaging, A549 dox-inducible miR-34, nuclei and caspase counts, primary screen (AID 1347080). Further: test concentration not given here. Conditions: A549 miR-34 inducible, Hoechst nuclei count, 48 h.
The nature of assay [2]: MELAS cybrid and Rieske KO viability enhancers – cell-based, MELAS cybrids, Rieske KO mouse fibroblasts, CellTiter-Glo, primary screen (AID 1508586;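 active means mean z-score across replicates of 1.96 or higher in either the MELAS or the Rieske mutant cell line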;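 further: test concentration not given here; z relative to plate mean and SD of compound and empty wells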). Conditions: low glucose. (In general: Cellular ATP, detected with luciferase, serves as a proxy for viable cell number.)
A short description of assay [3]: galactose survival enhancers in mitochondrial complex I cybrids – cell-based, galactose medium, ATP luminescence, primary screen (AID 1645843;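 active means z-score of at least 1.8 in each of two replicates, scored against plate mean and spread of sample wells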;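 further: positive z means more ATP and so rescue of galactose-driven cybrid death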). As to conditions: complex I mutant cybrid cells, 72 h, stronger effect = higher value.
The mark [4] stands for this setting: stronger effect = lower value, cell number ratio, induced over uninduced.
[5] abbreviates: measured here: relative caspase fold change +Dox/-Dox.
Setting [6] is: measured here: total cells with miR-34 induction, stronger effect = lower value.
Setting [7] is: measured here: total cells without miR-34 induction.
Where [8] appears, read: MELAS cybrid survival, CellTiter-Glo 48 h, stronger effect = higher value.
The mark [9] stands for this setting: Rieske KO mouse fibroblast survival, CellTiter-Glo 72 h.

Values joined by “and” are separate entries in the source; they are usually repeats but may differ in a detail not shown here. Equal entries are not always repeated. Active and inactive are the calls of the source.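 How the source made its calls, unless noted: active means compounds whose cell count with miR-34 switched on is under 0.7 times the count with it off; inactive means the rest.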 Where a SMILES comes first, the peptide text is derived from it. [ ]: non-standard residue; d: D form. pGlu = O=C1CC[CH](C(=O)O)N1; Thz = O=C(O)[CH]1CSCN1

`CCc1ccccc1-c1cc(C)nc(N)n1`: the fold change in assay [1] (setting [4]) is 0.887 (inactive); in assay [1] (setting [5]) it was 1.81. In addition, the results for the cell count in assay [1] (setting [6]) and in assay [1] (setting [7]) were 8420 and 9490, respectively. For the same compound, the z-score was -0.131 (inactive) in assay [2] (setting [8]), -1.38 in assay [2] (setting [9]) and -0.555 (inactive) in assay [3].

Consider `Fc1ccc(CC2CCNCC2)cc1`, for which the fold change was 0.856 (inactive) in assay [1] (setting [4]) and 0.77 in assay [1] (setting [5]). Besides, the cell count is 8200 in assay [1] (setting [6]) and 9580 in assay [1] (setting [7]). Moreover, the z-score in assay [2] (setting [8]) was -0.906 (inactive); in assay [2] (setting [9]), 0.0714; in assay [3], 0.525 (inactive).

In the case of `O=C(O)c1ccc(-c2ccccc2OC(F)(F)F)o1`, the results for the fold change in assay [1] (setting [4]) and in assay [1] (setting [5]) were 0.872 (inactive) and 0.264, respectively. The cell count worked out at 8780 in assay [1] (setting [6]) and 10100 in assay [1] (setting [7]). For the same compound, the z-score in assay [2] (setting [8]) is -0.488 (inactive); in assay [2] (setting [9]) it was 0.181; in assay [3], 0.04 (inactive).

Consider `Cc1nn(C)cc1-c1ccnc(NCc2nc(-c3ccccc3)no2)n1`, for which the fold change was 0.84 (inactive) in assay [1] (setting [4]) and 1.25 in assay [1] (setting [5]). Further, the cell count was 7970 in assay [1] (setting [6]) and 9490 in assay [1] (setting [7]). The z-score in assay [2] (setting [8]) was -0.588 (inactive); in assay [2] (setting [9]), 1.31; in assay [3] it was 0.09 (inactive).

For `Cc1nsc(NC(=O)NC2Cc3ccccc3C2)n1`, the fold change in assay [1] (setting [4]) was 0.755 (inactive); in assay [1] (setting [5]), 2.05. The cell count in assay [1] (setting [6]) is 7330; in assay [1] (setting [7]), 9710. Also, the values for the z-score in assay [2] (setting [8]), in assay [2] (setting [9]) and in assay [3] were 0.128 (inactive), -0.355 and 2.51 (active), respectively.

For `O=C1CCC(C(=O)N2CSCC2C(=O)O)N1` (configuration not stated) ([pGlu]-[Thz]-OH; configuration not given here), the fold change in assay [1] (setting [4]) is 0.957 (inactive) and 1 (inactive); in assay [1] (setting [5]), 1.75 and 0.634. Further, the cell count in assay [1] (setting [6]) was 9270 and 8110; in assay [1] (setting [7]) it was 9680 and 8100. Also, the z-score in assay [2] (setting [8]) was -0.302 (inactive); in assay [2] (setting [9]) it was -0.109; in assay [3], 0.45 (inactive).

Turning to `O=C(O)CCCCCNC(=O)NC1CCCCC1`, the fold change in assay [1] (setting [4]) is 0.882 (inactive); in assay [1] (setting [5]) it was 0.38. Besides, the cell count in assay [1] (setting [6]) was 9190; in assay [1] (setting [7]) it was 10400. The z-score in assay [2] (setting [8]) was -0.568 (inactive); in assay [2] (setting [9]), 0.057; in assay [3] it was 0.68 (inactive).

Consider `COc1cc(CC2COC(=O)C2Cc2ccc(O)c(OC)c2)ccc1O` (configuration not stated), for which the fold change in assay [1] (setting [4]) was 0.888 (inactive); in assay [1] (setting [5]), 0.681. Also, the cell count in assay [1] (setting [6]) is 8440; in assay [1] (setting [7]), 9500. Besides, the z-score in assay [2] (setting [8]) is -1.09 (inactive); in assay [2] (setting [9]), -0.0925; in assay [3] it was -0.07 (inactive).

Consider `CCN(CCc1ccccn1)C(=O)c1cc(-c2cnc(N)nc2)nc2c(C)cccc12`, for which the fold change in assay [1] (setting [4]) was 0.904 (inactive); in assay [1] (setting [5]), 1.79. Further, the cell count in assay [1] (setting [6]) is 8640; in assay [1] (setting [7]), 9560. Moreover, the z-score was -0.0572 (inactive) in assay [2] (setting [8]), -0.177 in assay [2] (setting [9]) and 0.51 (inactive) in assay [3].

Regarding `O=C(Nc1n[nH]c(Cc2ccccc2)n1)N1CCN(c2ncncn2)CC1`, the figures for the fold change in assay [1] (setting [4]) and in assay [1] (setting [5]) were 0.914 (inactive) and 1.11, respectively. Besides, the cell count stood at 9380 in assay [1] (setting [6]) and 10300 in assay [1] (setting [7]). Moreover, the z-score is 0.379 in assay [2] (setting [8]), 4.03 in assay [2] (setting [9]) and 0.44 (inactive) in assay [3].

On to `O=C(O)CCCNC(=O)NC1CCCCC1`, for which the results for the fold change in assay [1] (setting [4]) and in assay [1] (setting [5]) were 0.89 (inactive) and 0.215, respectively. The cell count in assay [1] (setting [6]) worked out at 8970; in assay [1] (setting [7]), 10100. Also, the z-score was 0.354 (inactive) in assay [2] (setting [8]), -0.267 in assay [2] (setting [9]) and 0.455 (inactive) in assay [3].

`COc1ccc(-n2cccn2)c(-c2nnc3ccccn23)c1`: the fold change in assay [1] (setting [4]) was 0.89 (inactive); in assay [1] (setting [5]), 0.706. Moreover, the cell count in assay [1] (setting [6]) is 8500; in assay [1] (setting [7]), 9550. In addition, the values for the z-score in assay [2] (setting [8]), in assay [2] (setting [9]) and in assay [3] were -0.172 (inactive), -0.541 and -0.55 (inactive), respectively.

For `O=C(NCc1ccccn1)c1ccc(Oc2ccccc2)cc1`, the fold change is 0.933 (inactive) in assay [1] (setting [4]) and 0.296 in assay [1] (setting [5]). Further, the cell count was 8650 in assay [1] (setting [6]) and 9270 in assay [1] (setting [7]). Besides, the z-score in assay [2] (setting [8]) is 0.509 (inactive); in assay [2] (setting [9]), -0.417; in assay [3], 0.08 (inactive).

Take `COc1cccc(-c2noc(Cc3ccc4c(c3)OCO4)n2)c1`: the fold change is 0.929 (inactive) in assay [1] (setting [4]) and 1.11 in assay [1] (setting [5]). Also, the cell count was 9000 in assay [1] (setting [6]) and 9680 in assay [1] (setting [7]). Besides, the z-score in assay [2] (setting [8]) was 0.523 (inactive); in assay [2] (setting [9]) it was 0.163; in assay [3], 2.67 (active).

On to `Cc1cc(NC(=O)Cn2ncc3cc(-c4ccc(F)c(F)c4)ccc32)n(C)n1`, for which the fold change in assay [1] (setting [4]) is 0.877 (inactive); in assay [1] (setting [5]), 0.515. In addition, the cell count was found to be 4810 in assay [1] (setting [6]) and 5490 in assay [1] (setting [7]). For the same compound, the z-score in assay [2] (setting [8]) is 0.668 (inactive); in assay [2] (setting [9]), -0.0382; in assay [3] it was 0.765 (inactive).

With `O=C(NCCOc1cccnc1)c1ccc2ncsc2c1`, the fold change in assay [1] (setting [4]) was 0.858 (inactive); in assay [1] (setting [5]) it was 1.5. Also, the cell count in assay [1] (setting [6]) was determined as 7900; in assay [1] (setting [7]) it was 9210. For the same compound, the figures for the z-score in assay [2] (setting [8]), in assay [2] (setting [9]) and in assay [3] were 0.0996 (inactive), -0.557 and -0.56 (inactive), respectively.

On to `Cn1nc(NC(=O)Cn2cc(-c3nccc4occc34)cn2)c2ccccc21`, for which the values for the fold change in assay [1] (setting [4]) and in assay [1] (setting [5]) were 0.83 (inactive) and 2.06, respectively. Besides, the cell count in assay [1] (setting [6]) was 7280; in assay [1] (setting [7]), 8770. Moreover, the figures for the z-score in assay [2] (setting [8]), in assay [2] (setting [9]) and in assay [3] were 0.277 (inactive), -0.242 and -0.345 (inactive), respectively.

For the compound `Cc1nc(NC(=O)NCC2COc3ccccc3O2)nn1C(C)C` (configuration not stated), the fold change in assay [1] (setting [4]) was 0.958 (inactive); in assay [1] (setting [5]), 1.49. Also, the results for the cell count in assay [1] (setting [6]) and in assay [1] (setting [7]) were 8560 and 8940, respectively. Further, the z-score is -0.362 (inactive) in assay [2] (setting [8]), 0.824 in assay [2] (setting [9]) and 2.15 (active) in assay [3].

`c1ccc(-c2ncc(-c3ccn[nH]3)s2)cc1`: the fold change in assay [1] (setting [4]) is 0.881 (inactive); in assay [1] (setting [5]), 0.808. The cell count is 8010 in assay [1] (setting [6]) and 9090 in assay [1] (setting [7]). Further, the z-score in assay [2] (setting [8]) was 2.65 (active); in assay [2] (setting [9]), -0.462; in assay [3], -0.185 (inactive).

As for `Cc1csc(CNc2nccc(-c3cnn(-c4ccccc4)c3)n2)n1`, the fold change in assay [1] (setting [4]) is 0.775 (inactive); in assay [1] (setting [5]) it was 1.81. Moreover, the cell count in assay [1] (setting [6]) was determined as 4550; in assay [1] (setting [7]), 5870. Also, the z-score in assay [2] (setting [8]) is -0.292 (inactive); in assay [2] (setting [9]) it was 0.283; in assay [3], -0.175 (inactive).

In the case of `O=C1NCC(=O)N2CCCC12` (configuration not stated), the fold change in assay [1] (setting [4]) is 0.892 (inactive); in assay [1] (setting [5]), 0.892. The cell count in assay [1] (setting [6]) came out at 8240; in assay [1] (setting [7]) it was 9240. Moreover, the results for the z-score in assay [2] (setting [8]), in assay [2] (setting [9]) and in assay [3] were -0.237 (inactive), -0.595 and 0.315 (inactive), respectively.

Turning to `Cc1nsc(NC(=O)N2CCC(C(O)CC(C)C)CC2)n1` (configuration not stated), the fold change was 0.832 (inactive) in assay [1] (setting [4]) and 2.21 in assay [1] (setting [5]). Also, the cell count in assay [1] (setting [6]) stood at 6540; in assay [1] (setting [7]), 7860. The z-score in assay [2] (setting [8]) is 0.507 (inactive); in assay [2] (setting [9]), -0.186; in assay [3] it was -0.63 (inactive).

Take `NCC(=O)Nc1ccc(OCc2ccccc2)cc1`: the fold change was 0.851 (inactive) in assay [1] (setting [4]) and 0.248 in assay [1] (setting [5]). The cell count stood at 8020 in assay [1] (setting [6]) and 9430 in assay [1] (setting [7]). The z-score in assay [2] (setting [8]) is 1.42 (inactive); in assay [2] (setting [9]), -0.396; in assay [3] it was -1.35 (inactive).

On to `CC(=O)c1sc(Nc2ccccc2)nc1C`, for which the fold change in assay [1] (setting [4]) was 0.911 (inactive); in assay [1] (setting [5]), 0.648. Besides, the cell count in assay [1] (setting [6]) is 8310; in assay [1] (setting [7]), 9120. Besides, the z-score in assay [2] (setting [8]) was 3.09 (active); in assay [2] (setting [9]), -0.213; in assay [3], 0.63 (inactive).

With `CN1CCN(c2ncnc3sccc23)CC1=O`, the fold change in assay [1] (setting [4]) is 0.928 (inactive); in assay [1] (setting [5]), 1.32. The cell count in assay [1] (setting [6]) was 9620; in assay [1] (setting [7]), 10400. The z-score in assay [2] (setting [8]) is -0.0885 (inactive); in assay [2] (setting [9]), -0.276; in assay [3], -0.54 (inactive).

As for `COCCn1cncc1CNc1nccc(-c2c(C)nn(C)c2C)n1`, the fold change in assay [1] (setting [4]) is 0.881 (inactive); in assay [1] (setting [5]) it was 0.975. The cell count in assay [1] (setting [6]) is 8090; in assay [1] (setting [7]) it was 9180. In addition, the z-score was -0.172 (inactive) in assay [2] (setting [8]), -0.0475 in assay [2] (setting [9]) and -0.325 (inactive) in assay [3].

The record behind these values is PubChem BioAssay.
